Results: PubChem BioAssay (Tox21)
Inconclusive results are not listed. A call without a number means that no potency is given here. Values without a mark were called inactive. Active and inactive are the calls of the source. The call rests on the fitted dose curve; in most records, active means well fitted cell-killing curve with a large enough effect in the repeat runs; inconclusive means weak or mixed curves, or effect the other way; inactive means flat fitted curve, though single readings scatter.

Assay: qHTS assay to identify small molecule agonists of the constitutive androstane receptor (CAR) signaling pathway - cell viability counter screen (AID 1224836); further: nearly all actives have a fitted effect of over 45% in size
Details: HepG2-CYP2B6-hCAR viability, CellTiter-Fluor, 23 h, PK11195 added to every well; series mostly up to 92.4 µM
From the text: U.S. Tox21 Program National Center for Advancing Translational Sciences [NCATS] NIH Chemical Genomics Center [NCGC] U.S. Environmental Protection Agency [EPA] National Institutes of Environmental Health Sciences [NIEHS] National Toxicology Program [NTP] U.S. Food and Drug Administration [FDA] Tox21 Assay Overview: The constitutive androstane receptor (CAR) is a nuclear receptor which regulates multiple drug metabolizing enzymes (DMEs) and transporters. Activating CAR will generally increase the transcription and subsequent translation of CYP2B6 and CYP3A4. These two DMEs represent about 50% of the drug metabolizing potential in the body. […] Recently, there have also been studies performed indicating CARs role in energy metabolism and cancer therapy. Therefore, inducing CARs activity could have a potential effect on diabetes and cancer. Identifying environmental toxins and compounds which modulate CAR, through the use of the Tox21 10K compound collection, will be an important step in determining the toxicity and potential therapeutic effects these factors will have on the human body. To differentiate true CAR agonists from cytotoxic substances, the assay is multiplexed with a cell viability assay.
Tox21 Assay Protocol Summary: A double-stable (hCAR and CYP2B6-2.2kb) transfected cell line, derived from human hepatoma (HepG2) cells, was utilized for the duration of the quantitative high-throughput screens. The HepG2-CYP2B6-hCAR cells were dispensed at 2500 cells/4 uL/well in 1536-well white solid bottom plates using a Multidrop Combi. After the assay plates were incubated at 37 C/5% CO2 for 4 hrs, 23 nL of compounds at 15 concentrations (from 5-48 columns) or positive control (from 1 to 4 columns) were transferred to the assay plates using a Pintool station. One uL of PK11195 (final concentration = 0.75 uM) was added, using a Flying Reagent Dispenser, inside each well. After a 23 hr incubation period at 37 C/5% CO2, 1 uL of CellTiter-Fluor reagent was added into each well of the assay plates using a Flying Reagent Dispenser. The fluorescence intensity in the plates was then measured using a ViewLux plate reader.

SMILES	viability change, negative = cytotoxic	Potency
CCCCCCC(=O)CCCCCC/C=C/C[C@@H](O)[C@H](O)[C@@](N)(CO)C(=O)O	6.33% [at 19 µM]	–
c1ccc2c(c1)CCNC2	–	inactive
CCC(CC)(CNC(=O)CCCO)c1cccc(OC)c1	–	inactive
COc1cc(CC(C)N)cc(OC)c1OC (stereo not given)	–	inactive
CCCCCCCCBr	–	inactive
CCCOC(=O)c1cncn1C(C)c1ccccc1 (stereo not given)	–	inactive
C=CCCC#N	–	inactive
C/C=C/CC#N	–	inactive
CC(C)C(C)(N)C#N (stereo not given)	–	inactive
CCCC(C)(COC(N)=O)COC(N)=O	–	inactive
ClCCCCl	–	inactive
CCCCCCCC(=O)Cl	–	inactive
CCNc1nc(NCC)nc(SC)n1	–	inactive
Oc1ccc(Cc2ccc(O)cc2)cc1	–	inactive
CC(C)NCC(O)c1ccc([N+](=O)[O-])cc1 (stereo not given)	–	inactive
[O-][Br+2]([O-])O	–	inactive
CC(C)(N)Cc1ccccc1Cl	–	inactive
CC(Cl)(Cl)Cl	–	inactive
O=P(O)(O)CN(CP(=O)(O)O)CP(=O)(O)O	–	inactive
CC(C)[N+](C)(CCC(C(N)=O)(c1ccccc1)c1ccccc1)C(C)C	–	inactive

SMILES	viability change, negative = cytotoxic	Potency
CCCOc1nn(C(=O)NS(=O)(=O)c2ccccc2C(=O)OC)c(=O)n1C	–	inactive
CCN(CC)C1CCCCC1	–	inactive
O=C(NC(=O)c1c(F)cccc1F)Nc1cc(Cl)c(F)c(Cl)c1F	–	inactive
CCNc1nc(Cl)nc(NC(C)(C)C)n1	–	inactive
Nc1c(Cl)c(F)nc(OCC(=O)O)c1Cl	–	inactive
BrCC1CO1 (stereo not given)	–	inactive
C(COCC1CO1)OCC1CO1 (stereo not given)	–	inactive
O=c1[nH]c2ccccc2o1	–	inactive
CN(C)C1CCCCC1	–	inactive
ClC1=C(Cl)C2(Cl)C(CBr)CC1(Cl)C2(Cl)Cl (stereo not given)	–	inactive
CN1COCN(Cc2cnc(Cl)s2)/C1=N\[N+](=O)[O-]	–	inactive
CON(C)C(=O)Nc1ccc(Br)c(Cl)c1	–	inactive
CCC1(c2cccc(O)c2)CCCCN(C)C1 (stereo not given)	–	inactive
C[C@]12C=CC(=O)C=C1CC[C@@H]1[C@@H]2CC[C@@]2(C)[C@H]1CC[C@]2(C)O	–	inactive
CCN[C@@H](C)Cc1cccc(C(F)(F)F)c1	–	inactive
O=C(Cl)/C=C/C(=O)Cl	–	inactive
CCOP(=O)(CN(CCO)CCO)OCC	–	inactive
CCc1ccc(C2CCNCC2)cc1	–	inactive
O=c1[nH]c2ccccc2n1C1CCNCC1	–	inactive
Cc1ccc(-c2nc3ccc(C)cn3c2CC(=O)N(C)C)cc1	–	inactive
